Source: PubChem BioAssay
Unmarked numbers belong to inactive results. How the calls were made is not given here.

target: Pantothenate synthetase (Mycobacterium tuberculosis (strain ATCC 25618 / H37Rv)) (UniProt P9WIL5); test: Recombinant Mtb pantothenate synthetase (PanC) inhibitors, coupled enzyme, confirmatory (AID 375); settings: coupled enzyme assay; at 10 µM, stronger effect = higher value;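 further: 0% = full reaction with vehicle and 100% = no enzyme background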
Sequence (P9WIL5 whole entry, looked up): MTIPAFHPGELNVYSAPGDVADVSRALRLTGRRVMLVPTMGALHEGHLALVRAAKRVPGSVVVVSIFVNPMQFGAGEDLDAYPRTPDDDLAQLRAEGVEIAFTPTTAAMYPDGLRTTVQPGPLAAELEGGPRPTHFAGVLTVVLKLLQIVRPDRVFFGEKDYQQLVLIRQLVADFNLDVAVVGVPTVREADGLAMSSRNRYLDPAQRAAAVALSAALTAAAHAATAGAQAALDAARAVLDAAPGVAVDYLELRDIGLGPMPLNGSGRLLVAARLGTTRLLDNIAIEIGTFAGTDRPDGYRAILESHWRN

| Compound | inhibition [%] |
| --- | --- |
| CCN(CC)CCn1c(=N)n(CCO)c2ccccc21 | 0 |
| O=C(COc1ccccc1)NCC(c1cccs1)N1CCOCC1 (configuration not stated) | 4 |
| c1cncc(-c2nnc3sc(-c4ccco4)nn23)c1 | 0 |
| CCOc1ccc(-c2nnn(CCC(=O)O)n2)cc1OC | 0 |
| CN(C)c1nc(N)nc(-c2nc3ccccc3s2)n1 | 0 |
| Cc1ccc(S(=O)(=O)N2CCOCC2)cc1C(=O)Nc1ccccn1 | 0 |
| CCOCCn1c(CN2CCN(c3cccc(Cl)c3)CC2)nc2c1c(=O)n(C)c(=O)n2C | 4 |
| CCOCCCNC(=O)C(c1ccc(C)cc1)N(Cc1ccc2c(c1)OCO2)C(=O)c1cnccn1 (configuration not stated) | 0 |
| COc1ccc(CCNS(=O)(=O)c2ccc3oc(C(=O)O)c(C)c3c2)cc1OC | 0 |
| CCc1c(C(=O)Nc2ncn(Cc3cccc(C)c3)n2)csc1C | 4 |
| CC(=O)C1=C(C)OC(N)=C(C#N)C1c1ccncc1 (configuration not stated) | 0 |
| O=C(NCc1ccc2c(c1)OCO2)c1ccc(NS(=O)(=O)c2ccc3c(c2)OCCO3)cc1 | 0 |
| CCN(CC)C(=O)c1ccc(NS(=O)(=O)c2ccccc2)cc1 | 0 |
| O=c1cc(CSc2ccccn2)c2ccccc2[nH]1 | 3 |
| CC(=O)c1c(C)[nH]c(C(=O)OCc2nnc(-c3ccccc3)o2)c1C | 0 |
| CC1=C(C(=O)OCCOC(C)C)C(c2cc3c(cc2Br)OCO3)C2=C(CCCC2=O)N1 (configuration not stated) | 0 |
| Cc1[nH]c2c(C)cccc2c(=O)c1Br | 0 |
